Inconclusive results are not listed. Active and inactive are the calls of the source. The call rests on the fitted dose curve; in most records, active means well fitted activation curve with a large enough effect in the main read-out, with a control signal flat (not every such curve was filed as active); inconclusive means small, poorly fitted or top-dose-only effect, or effect the other way, or a change in a side signal; inactive means flat fitted curve, though single readings scatter.

In this assay the target is 3',5'-cyclic-AMP phosphodiesterase 4B (Homo sapiens) (UniProt Q07343). Put plainly: qHTS Assay for Inhibitors of PDE-IV (AID 607). As to conditions: HEK293 ACTOne CNG channel cells, membrane potential fluorescence; series mostly up to 22.9 µM. From the text: NIH Chemical Genomics Center [NCGC]
3',5'-cyclic-AMP phosphodiesterase 4B (Homo sapiens), sequence (Q07343 whole entry, looked up): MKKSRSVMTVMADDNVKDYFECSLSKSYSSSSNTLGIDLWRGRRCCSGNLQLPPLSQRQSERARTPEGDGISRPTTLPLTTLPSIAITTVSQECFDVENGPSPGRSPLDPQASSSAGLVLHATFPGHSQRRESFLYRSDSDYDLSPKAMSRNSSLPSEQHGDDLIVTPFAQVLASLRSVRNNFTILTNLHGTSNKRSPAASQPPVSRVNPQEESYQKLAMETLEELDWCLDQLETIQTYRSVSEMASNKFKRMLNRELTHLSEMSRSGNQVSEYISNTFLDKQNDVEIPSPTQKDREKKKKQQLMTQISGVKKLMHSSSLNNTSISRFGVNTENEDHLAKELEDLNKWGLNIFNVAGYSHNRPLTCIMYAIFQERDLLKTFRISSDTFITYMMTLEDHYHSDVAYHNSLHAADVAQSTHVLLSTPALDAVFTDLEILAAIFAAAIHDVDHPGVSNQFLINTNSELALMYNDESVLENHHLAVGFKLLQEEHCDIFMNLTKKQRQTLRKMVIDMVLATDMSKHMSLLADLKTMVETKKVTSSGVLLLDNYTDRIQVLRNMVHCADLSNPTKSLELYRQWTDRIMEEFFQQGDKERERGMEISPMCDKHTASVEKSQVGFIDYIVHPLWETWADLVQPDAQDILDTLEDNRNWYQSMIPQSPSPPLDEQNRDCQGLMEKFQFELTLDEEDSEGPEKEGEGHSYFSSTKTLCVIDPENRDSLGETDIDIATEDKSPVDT
NIH Molecular Libraries Screening Centers Network [MLSCN]
The cyclic nucleotide phosphodiesterases (PDEs) are proteins that catalyze hydrolysis of 3', 5'-cyclic nucleotides, such as cyclic adenosine monophosphate (cAMP) and cyclic guanosine monophosphate (cGMP), to their corresponding 5'-nucleotide monophosphates. These enzymes play an important role in controlling cellular concentrations of cyclic nucleotides and have a central role in a variety of intracellular signaling events. cAMP PDEs are emerging as a promising class of drug targets in asthma and cardiovascular disease therapeutic areas.
There are no commercially available cell-based screening assays for PDE inhibitors: currently biochemical assays are done using pure substrates (cAMP or cGMP) and purified recombinant PDE enzymes. As with other biochemical screens on intracellular targets, false positives and false negatives may result from issues involving cell membrane permeability, cellular metabolism, and the like.
Here we report the development of a cell-based screening assay for cAMP phosphodiesterase (PDE) inhibitors. The assay is based on the BD ACTOne# technology (BD Biosciences) which utilizes a modified cyclic nucleotide-gated channel (CNG) to monitor intracellular cAMP changes in live cells. The CNG channel is localized on the plasma membrane, and opens when the intracellular cAMP level increases, resulting in ion flux and cell membrane depolarization. The influx of cations through the CNG channel can be quantified using membrane potential (MP) dyes. We modified the BD ACTOne technology to allow the detection of PDE inhibitors, and performed an inhibitor screen for PDE-IV, which is expressed endogenously in HEK293 cells. We optimized this assay in homogeneous 1536-well plate assay format for high throughput screening.
NCGC Assay Protocol Summary:
The medium contained 10% FBS (Invitrogen), 2 mM L-glutamine, and 250 ug/ml G418 (Cellgro) and 1 ug/ml puromycin (Clontech). ACTOneTM parental cells (BD Biosciences) were maintained in the same medium without puromycin.
The activity of the CNG channel was measured by BD ACTOneTM membrane potential dye kit (BD Biosciences). Forskolin, a positive control for cAMP activation and RO 20-1724, a PDE inhibitor, were both purchased from Sigma and solublized in DMSO.
Sequence,Parameter,Value,Description
1,Reagent,3 uL,1000 cells/well 1536 TC treated Black plate
3,Compound,0.5 uL,Kalypsys dispense RO 20-1724 100 uM final [A]
4,Reagent,3 uL,BD membrane potential dye
6,Compound,23 nL,Final concentration was 0.7nM to 22.9uM
8,Detector,EX 535 / EM 590 [B],Envision
Footnotes: [A] The stock 2 mM RO 20-1724 PDE inhibitor was made in 10 % DMSO. Parental cell line received 10 uM forskolin + 100 uM RO. [B] Envsion settings: Bottom Excitation 535/20 nm top emission 590/20, gain of 150 and 5 flashes per well.
Keywords: PDE, PDE-IV, cytotoxicity, flourescence, MLSMR, MLSCN, NIH Roadmap, qHTS, NCGC
For `O=C(O)C=Cc1ccc(Cn2ccnc2)cc1`, the outcome was inactive.

Turning to `COc1ccc2c(c1OC)C(=O)OC2[C@H]1c2c(cc3c(c2OC)OCO3)CCN1C` (some centres not stated), the molecule was called inactive.

As for `CC(Oc1ccc(O)cc1)(P(=O)(O)O)P(=O)(O)O`, the outcome was inactive.

In the case of `CN(N=O)C(=O)N[C@H]1C(O)OC(CO)[C@@H](O)[C@H]1O` (some centres not stated), the outcome was inactive.

In the case of `O=c1c(O)c(-c2ccc(O)c(O)c2)oc2cc(O)ccc12`, the result was inactive.

Consider `CCN1CCN(C(=O)N[C@H](C(=O)N[C@@H]2C(=O)N3C(C(=O)O)=C(CSc4nnnn4C)CS[C@@H]23)c2ccc(O)cc2)C(=O)C1=O`, for which the call was inactive.

With `c1coc(CNc2ncnc3nc[nH]c23)c1`, the outcome was inactive.

Consider `CC(C)[C@H](CO)Nc1nc(Nc2cccc(Cl)c2)c2ncn(C(C)C)c2n1`, for which the result was inactive.

`CN1[C@H]2CC(OC(=O)[C@@H](CO)c3ccccc3)C[C@H]1[C@H]1O[C@H]12` (some centres not stated): the result was inactive.

As for `CN(C)CC[C@H](c1ccc(Cl)cc1)c1ccccn1`, the result was inactive.

Turning to `Nc1nc2c(c(=O)[nH]1)N(C=O)[C@H](CNc1ccc(C(=O)N[C@@H](CCC(=O)O)C(=O)O)cc1)CN2`, the molecule was called inactive.

For `COc1cc2c(cc1O)CCC1C2CC[C@@]2(C)C1CC[C@@H]2O` (some centres not stated), the result was inactive.

Values taken from PubChem BioAssay (NCATS).
